FLuc modulator = firefly luciferase modulation, counter-screen for miR-21 project. P08659. purified FLuc, Km substrates, luminescence inhibition. Potency, µM (top dose mostly 57.5 µM), for the others: top-dose activity change, negative = inhibition, hits mostly inhibitors. 360,000 compounds, 6.9% hits. AID 588342;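 further: plate controls were vehicle for no effect and reference inhibitor for full effect; nearly all actives have a fitted effect of over 55% in size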
Target sequence (P08659 whole entry, looked up): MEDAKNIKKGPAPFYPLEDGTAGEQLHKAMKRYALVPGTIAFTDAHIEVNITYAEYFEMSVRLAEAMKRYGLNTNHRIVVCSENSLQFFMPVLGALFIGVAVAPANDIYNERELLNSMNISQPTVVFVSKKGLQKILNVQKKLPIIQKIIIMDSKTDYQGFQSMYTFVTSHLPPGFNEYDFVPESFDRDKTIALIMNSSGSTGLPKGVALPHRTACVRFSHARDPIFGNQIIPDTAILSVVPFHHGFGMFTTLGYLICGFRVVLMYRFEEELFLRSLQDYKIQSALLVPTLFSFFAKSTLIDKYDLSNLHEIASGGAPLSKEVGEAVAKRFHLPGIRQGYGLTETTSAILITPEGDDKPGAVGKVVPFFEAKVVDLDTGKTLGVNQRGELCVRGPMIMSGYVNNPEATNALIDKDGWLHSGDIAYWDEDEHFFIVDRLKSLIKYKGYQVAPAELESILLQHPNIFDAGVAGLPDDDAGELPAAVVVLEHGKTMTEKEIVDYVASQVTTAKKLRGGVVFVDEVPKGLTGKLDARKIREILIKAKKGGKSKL
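Purified P. pyralis luciferase, 10 nM final, with Km-level 10 uM D-luciferin and 10 uM ATP in 50 mM Tris acetate pH 7.5, 10 mM Mg acetate, 0.01% Tween-20, 0.05% BSA; 6-point qHTS titration about 60 µM downward; luminescence read.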
SMN2 splice up = SMN2 splice variant enhancement. HEK293 SMN2-luciferase splicing reporter, luminescence, 30-36 h. Potency, µM (highest dose often 46.1 µM), without a hit: at the highest dose activity change, positive = activation, usual class: activators. 210,000 compounds, 2.8% hits. AID 1458; further: % of control where 0% means no effect; nearly all actives have a fitted effect of over 55% in size
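qHTS luciferase splicing reporter: luminescence rises when SMN2 exon 7 is included in transfected HEK293 cells. Compound exposure lasted 30-36 h at 37C, with 4.5 mM final sodium butyrate as control, followed by a ONE-Glo read.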
KinaseGlo FLuc = counter-screen: inhibitors of Kinase-Glo firefly luciferase | AID 1379 | 200,000 compounds, 0.28% hits | Potency, µM (top dose mostly 38.3 µM), inactives show at the highest dose activity change, negative = inhibition, hits mostly inhibitors | Kinase-Glo luciferase, ATP luminescence, 8 min; further: on the % scale 0 is the no-effect control and ±100 the full control effect; nearly all actives have a fitted effect of over 60% in size
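Light output from Kinase-Glo luciferase with luciferin and 10 uM ATP in 50 mM imidazole pH 7.2, KCl, MgCl2, Tween 20, BSA; compound pin-delivered, 8-min ambient incubation, then luminescence read.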
Rab9 prom act = activators of Rab9 promoter; Huh7 Rab9 promoter-luciferase reporter, luminescence, 24 h; Potency, µM (series often up to 9.22 µM), for inactives: at the top dose activation, negative = inhibition, most hits filed as activators; 320,000 compounds, 2.8% hits; AID 485297; further: % of control where 0% means no effect; nearly all actives have a fitted effect of over 60% in size
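Steps: seed 1500 Huh7 Rab9-luc cells per well, rest 2 h at 37 °C; add compound in DMSO; incubate 24 h; add luciferase reagent, 10 min ambient; read luminescence.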
NPC1 prom act = activates the NPC1 promoter. 320,000 compounds, 2.4% hits. Huh7 NPC1 promoter luciferase reporter, 24 h. Potency, µM (titrated, usually from 9.22 µM), without a hit: top-dose activation, hits mostly activators; further: % of control where 0% means no effect; nearly all actives have a fitted effect of over 60% in size
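In 1536-well qHTS, Huh7 cells harboring an NPC1 promoter–luciferase construct received compound for 24 h; activation was quantified by luminescence following luciferase reagent addition.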
ELG1 genotoxic = induces genotoxicity in HEK293T cells with luciferase-tagged ELG1. HEK293T ELG1-luciferase reporter, luminescence, 16 h. Potency, µM (series often up to 46 µM), for inactives: top-dose activity change, positive = activation, actives largely listed as activators. 330,000 compounds, 1.3% hits; further: % of control where 0% means no effect; nearly all actives have a fitted effect of over 60% in size
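Step 1: seed 2,000 HEK293T ELG1-luciferase cells per well. Step 2: add compound or DMSO, incubate 16 hr at 37 °C. Step 3: ONE-Glo, 30 min at room temperature, read luminescence.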
An asterisk follows results filed as active; [ ] = dose if it differs, or a comment. The list is not random: actives were taken first. Their share in the collection is about 7.5%. The call rests on the fitted dose curve; in most records, active means well fitted curve in the direction sought with a large enough effect; inconclusive means small, poorly fitted or top-dose-only effect, or another doubt; inactive means no such curve, though single readings can be large; an effect the other way counts as inactive or inconclusive. Potency means the concentration at half of the fitted maximal effect.

How did CCOc1ccc(/C(O)=C2/C(=O)C(=O)N(CCCN3CCOCC3)C2c2ccc(C)cc2)cc1C (stereo not given) do in these assays?
FLuc modulator: 0.6%; Rab9 prom act: 0.3%; NPC1 prom act: -0.7%; ELG1 genotoxic: -1.1%

How did COc1ccccc1C(=O)Nc1ccccc1C(=O)OCc1cc(=O)n2c(C)csc2n1 do in these assays?
FLuc modulator: -0.3%

What do the screens show for `C/C(=N/NC(=O)c1cccc(N2CCCC2=O)c1)c1ccc(Br)cc1`?
FLuc modulator: 15.1µM*; Rab9 prom act: -1.9%; NPC1 prom act: 1.4%; ELG1 genotoxic: 5.8%

How did CCOC(=O)c1[nH]c2ccc(OC)cc2c1C do in these assays?
FLuc modulator: 13.5µM*; SMN2 splice up: 4.0%; KinaseGlo FLuc: -3.2%; Rab9 prom act: inconclusive; NPC1 prom act: inconclusive; ELG1 genotoxic: inconclusive

What do the screens show for `COc1ccccc1NC(=O)Nc1ccc(F)c(F)c1`?
FLuc modulator: 16.9µM*; SMN2 splice up: 28.3%; KinaseGlo FLuc: -22.6%; Rab9 prom act: 18.4%; NPC1 prom act: 12.3%; ELG1 genotoxic: 0.9%

Results for CCn1cc(C(=O)N2CCN(c3ccc(OC)cc3)CC2)c(=O)c2cc(S(=O)(=O)N(C)C3CCCCC3)ccc21 ?
FLuc modulator: -18.1%; SMN2 splice up: inconclusive

How did COc1ccc(C(=O)c2oc3ccccc3c2NC(=O)COc2cccc(C)c2C)cc1 do in these assays?
FLuc modulator: 1.7%; SMN2 splice up: 10.8%

What do the screens show for `CCOc1ccc(-c2csc(/C(C#N)=C/c3ccc(Br)cc3)n2)cc1`?
FLuc modulator: -4.2%; SMN2 splice up: -2.0%

How did CSc1ccccc1NC(=O)COc1ccc(Cl)cc1 do in these assays?
FLuc modulator: inconclusive; SMN2 splice up: -1.6%; KinaseGlo FLuc: 2.6%; Rab9 prom act: 15.5%; NPC1 prom act: 15.0%; ELG1 genotoxic: 5.8%

What do the screens show for `CC(=O)c1sc2c(c1C)c(=O)n(-c1ccc(Cl)cc1)c(=O)n2Cc1cc(=O)n2cc(Cl)ccc2n1`?
FLuc modulator: -1.0%; SMN2 splice up: 4.2%

What do the screens show for `COc1ccccc1NC(=O)C(=O)N/N=C/c1cccs1`?
FLuc modulator: 9.53µM*; SMN2 splice up: 9.6%[1.84 µM]; KinaseGlo FLuc: -7.9%; Rab9 prom act: inconclusive; NPC1 prom act: 26.1%; ELG1 genotoxic: inconclusive

What do the screens show for `Cc1ccc(Cl)cc1NC(=O)c1cccc(OC(F)F)c1`?
FLuc modulator: -23.8%; SMN2 splice up: -31.2%; KinaseGlo FLuc: -0.7%; Rab9 prom act: -4.5%; NPC1 prom act: -2.5%; ELG1 genotoxic: -0.8%

How did Cc1ccc(C(=O)COC(=O)CCCC(=O)Nc2cc(C(F)(F)F)ccc2Cl)cc1C do in these assays?
FLuc modulator: 2.39µM*; SMN2 splice up: -8.5%; KinaseGlo FLuc: 0.6%; Rab9 prom act: -4.5%; NPC1 prom act: -2.6%; ELG1 genotoxic: 0.5%

What do the screens show for `O=C1/C(=C/c2cccs2)N=C(c2cccs2)N1Nc1ccccc1`?
FLuc modulator: 23.9µM*; SMN2 splice up: -6.6%; KinaseGlo FLuc: 0.8%; Rab9 prom act: 10.0%; NPC1 prom act: -3.0%; ELG1 genotoxic: 2.4%

Results for Cc1ccsc1/C=N\Nc1cn[nH]c(=O)c1Cl ?
FLuc modulator: -19.6%; SMN2 splice up: -0.2%; KinaseGlo FLuc: -2.3%; Rab9 prom act: 2.7%; NPC1 prom act: 6.0%; ELG1 genotoxic: 20.6µM*

Results for Cc1ccc(-c2csc(NC(=O)CSC3=NCCS3)n2)cc1 ?
FLuc modulator: 13.5µM*; SMN2 splice up: 19.0%; KinaseGlo FLuc: -3.4%; Rab9 prom act: 18.3%; NPC1 prom act: 11.9%; ELG1 genotoxic: inconclusive

How did COc1cc(NC(=O)c2ccnnc2)cc(C(=O)Nc2cccc(C(F)(F)F)c2)c1 do in these assays?
FLuc modulator: 19µM*; Rab9 prom act: 1.9%; NPC1 prom act: 0.0%; ELG1 genotoxic: -2.0%

How did O=C(NCc1ccccc1)c1ccc2c(=O)n3c(nc2c1)CCCCC3 do in these assays?
FLuc modulator: -1.2%; Rab9 prom act: 6.4%; NPC1 prom act: -1.2%; ELG1 genotoxic: 3.0%

Source: PubChem
